Among the data in PubChem BioAssay AID651725 (National Center for Advancing Translational Sciences (NCATS), 2012) are activity change values, retold here.

Hit rate of the full screen: of about 360,000 compounds, about 2,000 (0.56%) were called active. Not shown: some 2% with an inconclusive outcome. Many of the other results were omitted from the sample, so actives are more common in it than they were. A number with no mark means an inactive call. No stated cut-off is given here; in the data, active means activity change below about -65%; inconclusive means mostly about -30% to -63%; inactive means weaker than that.
On the % scale 0 is the no-effect control and ±100 the full control effect.

Chain of Homeobox protein SIX1 (Homo sapiens) + Protein phosphatase EYA2 (Homo sapiens) (O00167 whole entry, looked up): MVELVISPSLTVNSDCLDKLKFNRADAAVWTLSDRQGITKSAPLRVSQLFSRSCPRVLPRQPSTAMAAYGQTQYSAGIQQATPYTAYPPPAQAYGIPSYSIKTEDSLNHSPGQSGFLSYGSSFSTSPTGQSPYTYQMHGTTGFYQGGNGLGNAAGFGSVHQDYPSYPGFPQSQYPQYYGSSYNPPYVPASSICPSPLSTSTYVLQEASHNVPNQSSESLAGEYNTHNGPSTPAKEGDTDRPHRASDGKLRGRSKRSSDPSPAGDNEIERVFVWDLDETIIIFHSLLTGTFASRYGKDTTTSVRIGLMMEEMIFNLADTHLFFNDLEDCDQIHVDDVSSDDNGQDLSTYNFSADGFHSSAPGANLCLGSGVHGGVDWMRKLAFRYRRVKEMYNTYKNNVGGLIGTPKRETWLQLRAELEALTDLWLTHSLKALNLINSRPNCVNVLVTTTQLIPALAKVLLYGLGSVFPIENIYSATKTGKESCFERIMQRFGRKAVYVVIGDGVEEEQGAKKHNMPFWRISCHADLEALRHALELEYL
Chain of Homeobox protein SIX1 (Homo sapiens) + Protein phosphatase EYA2 (Homo sapiens) (Q15475 whole entry, looked up): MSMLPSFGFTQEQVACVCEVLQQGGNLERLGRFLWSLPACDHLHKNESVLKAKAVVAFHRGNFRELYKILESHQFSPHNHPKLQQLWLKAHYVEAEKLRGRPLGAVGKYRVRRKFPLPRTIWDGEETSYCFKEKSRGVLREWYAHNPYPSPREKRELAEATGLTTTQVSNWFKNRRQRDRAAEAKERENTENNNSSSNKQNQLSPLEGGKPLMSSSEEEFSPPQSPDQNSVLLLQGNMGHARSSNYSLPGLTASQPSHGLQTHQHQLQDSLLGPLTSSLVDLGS

For the test, the target named is Homeobox protein SIX1 (Homo sapiens) + Protein phosphatase EYA2 (Homo sapiens) (UniProt Q15475+O00167). The test is described as follows: qHTS Assay for Inhibitors of the Six1/Eya2 Interaction. The following applies: AlphaScreen GST-Six1/His-Eya2 binding, biochemical; active compounds read low. The text has this:
Its expression is low or undetectable in normal adult breast tissue but the gene is over-expressed in 50% of primary breast tumors and 90% of metastatic lesions. […] Similar to Six1, Eya2 is also not expressed in most normal adult tissues, but is reexpressed in cancers. The Six1-Eya interaction is essential for proliferation during embryonic development, and both Six1 and Eya2 have been independently implicated in the same types of cancer. Because Six1 and Eya2 are embryonic genes with little expression in adult tissues, inhibitors of their expression/activity are likely to have limited side effects. Our goal is to identify inhibitors of the Six1/Eya interaction for potential cancer therapy. To this end, we have developed a homogenous AlphaScreen assay targeting the Six1/Eya interaction. We performed a large scale HTS of the Molecular Libraries Small Molecule Repository (MLSMR) to identify inhibitors of the Six1/Eya interaction as potential anti-cancer therapeutics. Compounds identified can also be used as chemical probes to better understand the biological functions of Six1 and Eya. NIH Chemical Genomics Center [NCGC] NIH Molecular Libraries Probe Centers Network [MLPCN] MLPCN Grant: DA033147 Assay Submitter (PI): Rui Zhao, University of Colorado Denver
The first step of the 5 uL AlphaScreen assay is to dispense assay buffer (50 mM Tris, pH 8.0, 300 mM NaCl, 0.05% BSA, 0.02% Tween 20, 1 mM TCEP) into a Greiner 1536 white solid bottom microtiter plate (789175-F). Five microliters is added to Column 1, 4 uL is added to Column 2 and 3 uL is added to Columns 3 through 48. A 5X protein solution (250 nM GST-Six1 protein + 500 nM His-tagged Eya2 protein) is mixed and 1 uL is dispensed to Columns 3-48. Using a 1536 pintool, 23 nL of compound is transferred to the assay plate. A solution of 5X AlphaScreen beads is mixed (50 ug/mL Glutathione linked donor beads + Nickel chelated acceptor beads) and 1 uL is dispensed to Columns 2-48. The assay plate is incubated for one hour, with a lid, at 37 deg C in the dark. The plate is read using a Perkin Elmer Envision using an AlphaScreen protocol.
With `CC[C@H]1CC2CN3CCc4c([nH]c5ccccc45)C(C(=O)OC)(C2)C13` (stereo not given in full), the activity change is -23.8%.

Regarding `CCCCC(=O)N/N=C/c1c(O)n(-c2ccccc2)c(=O)[nH]c1=O`, the activity change was -83.5% (active).

As to `CC12CN3CC(C)(CN(C1)C3c1cccs1)C2` (stereo not given), the activity change is -7.54%.

For the molecule `CCCCC(=O)N/N=C/c1c(O)n(CC)c(=S)n(CC)c1=O`, the activity change was -9.7%.

For the molecule `CC1(C)Cc2c(C#N)c(N3CCNCC3)nc(-c3ccco3)c2CS1`, the activity change was -3.88%.

With `O=C(N/N=C/c1c(O)n(C2CC2)c(=S)[nH]c1=O)c1ccccc1`, the activity change was -88.6% (active).

`O=C(N/N=C/c1c(O)n(C2CC2)c(=S)[nH]c1=O)c1ccccc1Cl`: the activity change was -80.8% (active).

Turning to `CC/C(=N\NC(=O)c1ccccc1O)c1c(O)n(Cc2ccccc2)c(=O)[nH]c1=O`, the activity change is -9.73%.

Turning to `O=c1[nH]c2ccccc2n1C1CCN(C(c2ccccc2)c2nnnn2Cc2ccccc2)CC1` (stereo not given), the activity change was -20.3%.

For `COc1ccccc1-n1c(O)c(C=NC2CC2)c(=O)[nH]c1=O`, the activity change is 0.906%.

For the molecule `COP(=O)(NS(=O)(=O)c1ccccc1)OC`, the activity change is 12.4%.

With `COc1ccc(CCn2c(O)c(C=NC3CC3)c(=O)[nH]c2=O)cc1OC`, the activity change was -3.07%.

For the molecule `CCOC(=O)[C@]12Cc3cc(OC)ccc3[C@H]1N(C(C)C)C(=O)c1ccccc12`, the activity change was -2.51%.

As to `Cc1cccc(-n2c(O)c(/C=N/N3CCOCC3)c(=O)[nH]c2=S)c1`, the activity change is -2.01%.

In the case of `O=c1[nH]c(=S)n(C2CC2)c(O)c1/C=N/N1CCOCC1`, the activity change was -0.819%.

In the case of `COC(=O)C[C@H]1CC[C@H]2NC[C@@H](O)COC[C@@H]2O1`, the activity change is 4.76%.

Take `CCOC(=O)[C@]12Cc3ccccc3[C@H]1N(C1CCCCC1)C(=O)c1cc(OC)ccc12`: the activity change was -3.21%.

Take `C[C@]12CCC3C(CC[C@H]4[C@H](O)[C@H](O)CC[C@]34C)C1CC[C@@H]2O` (stereo not given in full): the activity change is 0%.

On to `O=C(NCC(c1cccnc1)N1CCN(c2ccccc2)CC1)Oc1ccccc1` (stereo not given), for which the activity change is -4.91%.

Consider `CC(C)c1ccc(OCC(=O)N2CCN(C)CC2)c(Br)c1`, for which the activity change is -2.15%.

As for `O=C1NCN(c2ccccc2)C12CCN(C(c1cccs1)c1nnnn1C1CCCCC1)CC2` (stereo not given), the activity change is -13.5%.

Take `O=c1[nH]c(=O)n(CCc2ccc(F)cc2)c(O)c1/C=N/N1CCCCC1`: the activity change was 5.39%.

As for `CCc1nnc(NS(=O)(=O)c2ccc(N=Cc3c(O)n(-c4ccccc4)c(=O)[nH]c3=O)cc2)s1`, the activity change was 1.54%.

For the molecule `O=c1[nH]c(=O)n(Cc2ccccc2)c(O)c1/C=N/Nc1c(F)c(F)c(F)c(F)c1F`, the activity change is 1%.

Regarding `CCC(=O)CC(c1ccc([N+](=O)[O-])cc1)c1c(O)c2ccccc2oc1=O` (stereo not given), the activity change was 0.567%.

For the molecule `CCC(C)n1c(O)c(/C=N/Nc2nc3c(c(=O)n(C)c(=O)n3C)n2C)c(=O)[nH]c1=S` (stereo not given), the activity change was -86.1% (active).

As for `CC(C)c1ccc(-n2c(O)c(/C=N/N3CCOCC3)c(=O)[nH]c2=S)cc1`, the activity change is 5.13%.

For the molecule `O=C(N/N=C/c1c(O)n(Cc2ccccc2)c(=O)[nH]c1=O)c1ccccc1`, the activity change is -70.8% (active).

As to `CCCCC(=O)N/N=C/c1c(O)n(CCC2=CCCCC2)c(=O)[nH]c1=O`, the activity change was -75.4% (active).

Consider `COc1ccc(-n2nnnc2C(c2cccc3ccccc23)N2CCC(n3c(=O)[nH]c4ccccc43)CC2)cc1` (stereo not given), for which the activity change is -11.3%.
